Measurements from PubChem BioAssay (NCI).
The panel holds about 83,000 compounds, 20% with a hit somewhere; the sample as a whole holds those more often.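 In brief: 96-well plates, 48 h treatment, single concentration, percent growth endpoint.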 Calls of active or inactive are those of the source. How the source made its calls: active means growth percent below 10; inactive means the rest.

Assays:
Assay in all cases: NCI-60 one-dose screen, 48 h (100 = growth as untreated, 0 = no growth, -100 = all killed)
Conditions in all cases: 10 µM unless noted
DU-145 prostate = system: DU-145 prostate
K-562 leukemia = system: K-562 leukemia
MALME-3M melanoma = system: MALME-3M melanoma
MDA-MB-231 breast = system: MDA-MB-231 breast
RXF 393 renal = system: RXF 393 renal
SF-268 CNS = system: SF-268 CNS
SF-295 CNS = system: SF-295 CNS
SF-539 CNS = system: SF-539 CNS
UACC-257 melanoma = system: UACC-257 melanoma
M14 melanoma = system: M14 melanoma
HCT-15 colon = system: HCT-15 colon
HT29 colon = system: HT29 colon
SNB-75 CNS = system: SNB-75 CNS
SNB-19 CNS = system: SNB-19 CNS
PC-3 prostate = system: PC-3 prostate
SK-MEL-5 melanoma = system: SK-MEL-5 melanoma
UACC-62 melanoma = system: UACC-62 melanoma
LOX IMVI melanoma = system: LOX IMVI melanoma
SK-MEL-28 melanoma = system: SK-MEL-28 melanoma
U251 CNS = system: U251 CNS

Measured: growth

O=C(CCCCCCN1CC(=O)N2[C@@H](C3CCCCC3)c3[nH]c4ccccc4c3C[C@H]2C1=O)NO
active: LOX IMVI melanoma -3.25%
inactive: DU-145 prostate 80% | K-562 leukemia 31.1% | MALME-3M melanoma 37.5% | MDA-MB-231 breast 82.9% | RXF 393 renal 65.2% | SF-268 CNS 106% | SF-295 CNS 89.2% | SF-539 CNS 69.3% | UACC-257 melanoma 54.1% | M14 melanoma 63.8% | HCT-15 colon 115% | HT29 colon 58.9% | SNB-75 CNS 38.1% | SNB-19 CNS 74.6% | PC-3 prostate 62.7% | SK-MEL-5 melanoma 66% | UACC-62 melanoma 35.3% | SK-MEL-28 melanoma 60.7%

C=C(C)[C@@H]1CC[C@]2(CO)CC[C@]3(C)[C@H](CC[C@@H]4[C@@]5(C)CCC(NCCc6ccc(O)cc6)C(C)(C)[C@@H]5CC[C@]43C)[C@@H]12 (stereo not given in full)
active: DU-145 prostate -96.5% | K-562 leukemia -51.2% | MALME-3M melanoma -81.5% | MDA-MB-231 breast -87.3% | RXF 393 renal -91.2% | SF-268 CNS -88.8% | SF-295 CNS -95.8% | SF-539 CNS -88% | UACC-257 melanoma -78.2% | M14 melanoma -84.9% | HCT-15 colon -92.8% | HT29 colon -87.9% | SNB-75 CNS -86.7% | SNB-19 CNS -82.1% | U251 CNS -94.2% | SK-MEL-5 melanoma -95.4% | UACC-62 melanoma -89.3% | SK-MEL-28 melanoma -88.8%

Fc1ccc(CNc2c3ccccc3nc3ccccc23)cc1
inactive: DU-145 prostate 34.9% | MALME-3M melanoma 25.7% | MDA-MB-231 breast 38.3% | SF-268 CNS 53.3% | SF-295 CNS 27.6% | SF-539 CNS 13.1% | UACC-257 melanoma 36% | M14 melanoma 34.4% | HCT-15 colon 17.6% | HT29 colon 16.1% | SNB-75 CNS 42.1% | SNB-19 CNS 32.4% | PC-3 prostate 26.9% | SK-MEL-5 melanoma 42.5% | UACC-62 melanoma 50.2% | SK-MEL-28 melanoma 68.2%
active: K-562 leukemia 4.79% | RXF 393 renal 0.247%

COc1cc(C(=O)/C=C/c2c(-c3cccs3)nc3ccccn23)cc(OC)c1OC
inactive: K-562 leukemia 25.7% | MALME-3M melanoma 33.9% | MDA-MB-231 breast 24.7% | SF-268 CNS 21% | UACC-257 melanoma 29.9% | M14 melanoma 11.7% | SNB-19 CNS 14.2%
active: DU-145 prostate 3.29% | RXF 393 renal 2.35% | SF-295 CNS -29.7% | SF-539 CNS -27% | HCT-15 colon -7.46% | HT29 colon -25.8% | SNB-75 CNS -4.3% | PC-3 prostate 7.19% | SK-MEL-5 melanoma -24.1% | UACC-62 melanoma -33.1% | LOX IMVI melanoma -1.66% | SK-MEL-28 melanoma 8.11%

C=C1C(=O)O[C@H]2[C@H]1CC/C(COC(=O)/C=C\C(=O)NCc1ccc(Cn3c(=O)sn(-c4ccccc4)c3=O)cc1)=C\CC[C@@]1(C)O[C@@H]21
inactive: DU-145 prostate 55.7% | K-562 leukemia 16.2% | MALME-3M melanoma 55.9% | MDA-MB-231 breast 85.6% | RXF 393 renal 84.3% | SF-268 CNS 99.1% | SF-295 CNS 103% | SF-539 CNS 92% | UACC-257 melanoma 73.8% | M14 melanoma 47.8% | HCT-15 colon 42.4% | HT29 colon 50.8% | SNB-75 CNS 98% | SNB-19 CNS 107% | PC-3 prostate 83.5% | SK-MEL-5 melanoma 106% | UACC-62 melanoma 85% | LOX IMVI melanoma 76% | SK-MEL-28 melanoma 94.4%

CC(=O)c1c(Nc2ccc(F)c(F)c2F)[nH]c2c(F)cc(F)cc2c1=O
active: K-562 leukemia 7.47% | MALME-3M melanoma -22.6% | MDA-MB-231 breast -1.7% | RXF 393 renal -4.56% | SF-295 CNS -35.3% | SF-539 CNS 1.53% | UACC-257 melanoma -18.4% | M14 melanoma 2.68% | HCT-15 colon 4.32% | HT29 colon 3.62% | SNB-75 CNS -14.8% | PC-3 prostate 4.75% | SK-MEL-5 melanoma -75.8% | UACC-62 melanoma -27.9% | LOX IMVI melanoma 5.66% | SK-MEL-28 melanoma 4.71%
inactive: DU-145 prostate 18.1% | SF-268 CNS 17.9% | SNB-19 CNS 22%

CCNCc1ccc(O)c2ncccc12
active: UACC-257 melanoma 9.76% | SK-MEL-5 melanoma 6.19%
inactive: DU-145 prostate 37% | K-562 leukemia 13.9% | MALME-3M melanoma 60.6% | MDA-MB-231 breast 46.9% | RXF 393 renal 60.3% | SF-268 CNS 35.2% | SF-295 CNS 39.9% | SF-539 CNS 25.1% | M14 melanoma 33.8% | HCT-15 colon 28% | HT29 colon 95.9% | SNB-75 CNS 31.1% | SNB-19 CNS 24.2% | PC-3 prostate 23.4% | UACC-62 melanoma 25% | LOX IMVI melanoma 31% | SK-MEL-28 melanoma 65.6%

Cc1ccc(/C=C(\C#N)C(=O)Nc2ncc(Cc3cc(Cl)ccc3Cl)s2)o1
inactive: DU-145 prostate 60% | K-562 leukemia 24.6% | MALME-3M melanoma 54.3% | MDA-MB-231 breast 76.4% | RXF 393 renal 38.3% | SF-268 CNS 44.2% | SF-539 CNS 16.9% | UACC-257 melanoma 35.3% | M14 melanoma 69.4% | HCT-15 colon 59% | HT29 colon 97% | SNB-19 CNS 27.6% | PC-3 prostate 38.8% | SK-MEL-5 melanoma 51.6% | LOX IMVI melanoma 11.9% | SK-MEL-28 melanoma 88.9%
active: SF-295 CNS 5.34% | SNB-75 CNS -0.376% | UACC-62 melanoma 6.39%
